# ± gives the standard deviation of the averaged measurements.
# Legend:
# DLD1 [1] = test: cell viability (CellTiter-Glo) relative to plate median (fraction of plate median); higher = more viable cells; details: 5 µM; treatment time 24 h; reporter: 7TFP
# In short: (§1)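 For this screen, colorectal cancer cell lines carrying stable lentiviral TCF/Wnt firefly luciferase reporters, either 7TFP or TCF4/Wnt, were seeded into 384-well plates. A day's wait of 24 h preceded addition of library compounds at a final 5 µM, which stayed on the cells for 24 h. Firefly luciferase or CellTiterGlo luminescence, read on parallel plates, was normalised to the plate median per well, and the reported value is the mean of two independent replicates.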
# HCT116 = test: as above; details: 5 µM; treatment time 24 h; reporter: TCF4/Wnt
# In short: as §1
# SW480 [2] = test: as above; details: 5 µM; treatment time 24 h; reporter: 7TFP
# In short: as §1
# DLD1 [3] = test: TCF/Wnt firefly luciferase reporter signal relative to plate median (fraction of plate median); higher = higher Wnt reporter signal; details: 5 µM; treatment time 24 h; reporter: 7TFP
# In short: as §1
# SW480 [4] = test: as above; details: 5 µM; treatment time 24 h; reporter: 7TFP
# In short: as §1
SMILES,cell viability (DLD1 [1]),cell viability (HCT116),cell viability (SW480 [2]),TCF/Wnt firefly luciferase reporter signal (DLD1 [3]),TCF/Wnt firefly luciferase reporter signal (SW480 [4])
COCC1=C(C(=O)OC(C)OC(=O)OC(C)C)N2C(=O)[C@@H](NC(=O)/C(=N\OC)c3csc(N)n3)[C@H]2SC1 (stereo not given in full),1.07 ± 0.085,1.09 ± 0.085,1.02 ± 0.028,1.01 ± 0.061,0.999 ± 0.059
O=C(CC(=O)c1ccccc1)c1ccccc1,0.972 ± 0.069,0.82 ± 0.026,1.03,1.15 ± 0.021,1.17 ± 0.057
NCCCS(=O)(=O)O,0.999 ± 0.044,0.993 ± 0.052,0.974 ± 0.011,0.969 ± 0.14,1.11 ± 0.05
CN1CCC(=C2c3ccccc3CC(=O)c3sccc32)CC1,0.988 ± 0.046,1.04 ± 0.083,0.988 ± 0.017,0.956 ± 0.021,0.934 ± 0.042
CCC(=O)OCC(=O)[C@@]1(OC(=O)CC)[C@@H](C)C[C@H]2[C@@H]3CCC4=CC(=O)C=C[C@]4(C)[C@@]3(Cl)[C@@H](O)C[C@@]21C,0.958 ± 0.0057,0.982 ± 0.11,1.01,0.94 ± 0.044,0.941 ± 0.018
COC(=O)C1=CO[C@@H](O[C@@H]2O[C@H](CO)[C@@H](O)[C@H](O)[C@H]2O)[C@H]2[C@@H]1C(=O)C[C@@H]2C,1.03 ± 0.067,0.992 ± 0.083,0.982 ± 0.026,1.08 ± 0.064,1.06 ± 0.021
O=C(CCc1ccc(O)cc1)c1c(O)cc(O)cc1O,0.974 ± 0.093,0.88 ± 0.047,0.933 ± 0.0042,0.75 ± 0.047,0.858 ± 0.037
C=CCc1ccccc1OCC(O)CNC(C)C (stereo not given),1.03 ± 0.055,1.04 ± 0.035,0.961 ± 0.035,1.1 ± 0.27,0.852 ± 0.077
"COC(=O)C[C@H]1C(C)(C)[C@@H](O)[C@@H]2CC3=C4CC(O)O[C@@H](c5ccoc5)[C@]4(C)CCC3[C@@]1(C)C2=O (stereo partly drawn) [3,16-DIDEOXYMEXICANOLIDE-3beta-DIOL]",1.1 ± 0.085,1.04 ± 0.042,1.035 ± 0.0071,1.02 ± 0.15,0.896 ± 0.076
O=C(O)CN(CC(=O)O)Cc1cc2c(cc1O)Oc1cc(O)c(CN(CC(=O)O)CC(=O)O)cc1C21OC(=O)c2ccccc21,0.965 ± 0.03,0.914 ± 0.089,0.96 ± 0.053,0.909 ± 0.13,0.895 ± 0.12
C[C@H]1C[C@H]2[C@@H]3CCC4=CC(=O)C=C[C@]4(C)[C@@]3(F)[C@@H](O)C[C@]2(C)[C@@]1(O)C(=O)CO,0.973 ± 0.0099,1.03 ± 0.086,1.01 ± 0.016,0.938 ± 0.027,0.953 ± 0.0028
CN1CCC(OC(c2ccccc2)c2ccccc2)CC1,0.969 ± 0.044,1.02 ± 0.014,0.979 ± 0.024,1.12 ± 0.13,1.16 ± 0.092
O=C1C(O)=C(O)C(=O)C(O)=C1O,0.96 ± 0.03,0.997 ± 0.1,0.944 ± 0.015,0.829 ± 0.011,0.822 ± 0.056
Cc1cnc(NC(=O)C2=C(O)c3ccccc3S(=O)(=O)N2C)s1,1.01 ± 0.04,1.05 ± 0.078,0.995 ± 0.079,1.02 ± 0.031,1.03 ± 0.044
Nc1ccc(S(N)(=O)=O)cc1,1.04 ± 0.081,0.975 ± 0.031,1.065 ± 0.0071,1.04,1.02 ± 0.073
C=C1C[C@H]2[C@@H]3C=C(C)C4=CC(=O)CC[C@]4(C)[C@H]3CC[C@]2(C)[C@@]1(OC(C)=O)C(C)=O,0.99 ± 0.042,1 ± 0.11,1.01,0.986 ± 0.076,0.902 ± 0.094
C=C(C)[C@H]1C(=O)[C@H]2O[C@@]2(C)C(=O)[C@@H](O)[C@H](C(=C)C)CCC2=C[C@H]1OC2=O [bipinnapterolide A],1.17 ± 0.071,1.04 ± 0.092,1.01 ± 0.033,0.971 ± 0.042,0.913 ± 0.12
CC(C)=CCc1c2c(c3occ(-c4ccc(O)c(O)c4)c(=O)c3c1O)C=CC(C)(C)O2,0.997 ± 0.033,1.04 ± 0.067,1.03 ± 0.028,0.996 ± 0.077,1.02 ± 0.021
O=C(O)CCCCCCCCCCCC[C@@H]1C=CCC1,1 ± 0.055,1.03 ± 0.058,0.966 ± 0.1,1.15 ± 0.014,1 ± 0.096
C[C@]12CCC(=O)C=C1CC[C@@H]1[C@@H]2[C@@H](O)C[C@@]2(C)[C@H]1CC[C@]2(O)C(=O)CO,1.06 ± 0.071,1.05 ± 0.057,1.04 ± 0.028,0.951 ± 0.11,0.935 ± 0.04
CC[C@]1(O)C[C@H]2CN(CCc3c([nH]c4ccccc34)[C@@](C(=O)OC)(c3cc4c(cc3OC)N(C=O)[C@H]3[C@@](O)(C(=O)OC)[C@H](OC(C)=O)[C@]5(CC)C=CCN6CC[C@]43[C@@H]65)C2)C1,1.01 ± 0.16,0.53 ± 0.064,1.17 ± 0.035,0.666 ± 0.091,0.713 ± 0.075
CO[C@H]1C=C[C@@]23c4cc5c(cc4CN(C[C@@H]2O)[C@H]3C1)OCO5,0.864 ± 0.075,0.847 ± 0.069,0.862 ± 0.035,0.857 ± 0.057,0.901 ± 0.18
CC(C)C[C@H]1C(=O)N2CCC[C@H]2C(=O)N1O [Cyclo(hydroxyleucylprolyl)],0.978 ± 0.074,0.973 ± 0.081,0.988 ± 0.088,0.949 ± 0.0042,1.05 ± 0.071
CC(=O)OCC(=O)[C@@]1(O)CC[C@H]2[C@@H]3CCC4=CC(=O)CC[C@]4(C)[C@H]3C(=O)C[C@@]21C,1.04 ± 0.021,1 ± 0.079,1.12 ± 0.12,1.05 ± 0.021,1.04 ± 0.13
CC(C(=O)O)c1ccc(N2Cc3ccccc3C2=O)cc1 (stereo not given),0.986 ± 0.035,1.06 ± 0.035,0.992 ± 0.054,0.99 ± 0.14,1.05 ± 0.064
C=C(CC)C(=O)c1ccc(OCC(=O)O)c(Cl)c1Cl,1.01 ± 0.046,1.01 ± 0.046,1.03 ± 0.05,1.11 ± 0.11,1.095 ± 0.0071
OC(CCN1CCCCC1)(c1ccccc1)C1CCCCC1 (stereo not given),0.963 ± 0.03,0.932 ± 0.033,0.945 ± 0.052,0.855 ± 0.052,0.917 ± 0.018
Cc1c(C)c2c(c(C)c1O)CCC(C)(COc1ccc(CC3SC(=O)NC3=O)cc1)O2 (stereo not given),1.05 ± 0.085,1.04 ± 0.071,1.06 ± 0.021,0.942 ± 0.11,1.04 ± 0.021
Cc1cc(O)cc(O)c1C(=O)O,1.03 ± 0.035,1.07 ± 0.1,1.03 ± 0.014,1 ± 0.05,0.925 ± 0.039
COC(=O)C(O)c1ccccc1 (stereo not given),1.04 ± 0.021,1.11,1.07 ± 0.035,1.04 ± 0.042,0.876 ± 0.019

# — the supplement of paper PMC6522484
